Source: PubChem BioAssay
The list is not random: actives were taken first. Their share in the collection is about 2.9%.
EPAC1 ag val = Validation qHTS for agonist of cAMP-regulated guanine nucleotide exchange factor 3 (EPAC1). Potency, µM, inactives show max response, positive = active, most hits filed as activators. 16,000 tested, 1% active. EPAC1 Rap1b BODIPY-GDP exchange, fluorescence. AID 1645883, 2021. Rap guanine nucleotide exchange factor 3 (Homo sapiens), O95398; further: nearly all actives have a fitted effect of over 70% in size
EPAC2 ant val = Validation qHTS for antagonist of cAMP-regulated guanine nucleotide exchange factor 4 (EPAC2) | 16,000 tested, 1.7% active | AID 1645886, 2021 | Rap guanine nucleotide exchange factor 4 (Homo sapiens), Q8WZA2 | EPAC2 Rap1B BODIPY-GDP exchange, fluorescence | Potency, µM (top dose mostly 112 µM), inactives show top-dose activity, negative = inhibition, actives largely listed as inhibitors;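 further: 100% = activation by cAMP agonist control; nearly all actives have a fitted effect of over 40% in size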
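Normalized against a 6.5 mM cAMP agonist control, compounds were tested on 100 nM EPAC2 exchanging Rap1B-bound BODIPY-GDP (250 nM) for 50 uM GDP. Fluorescence drop (ex 480, em 540 nm) was tracked at room temperature over 30 min at 5-min intervals.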
The depositor's hits bear a star; ! = a repeat was not active; [ ] = dose if it differs, or a comment. The call rests on the fitted dose curve; in most records, active means well fitted curve in the direction sought with a large enough effect; inconclusive means small, poorly fitted or top-dose-only effect, or another doubt; inactive means no such curve, though single readings can be large; an effect the other way counts as inactive or inconclusive. Unless noted, on the % scale 0 is the no-effect control and ±100 the full control effect; potency means the concentration at half of the fitted maximal effect.

For COc1cc(-c2noc(C)c2-c2ccc(N(C)C)nc2)cc(OC)c1OC the results were EPAC1 ag val -2% and EPAC2 ant val inconclusive.
COC(=O)[C@@H]1C2CC3c4[nH]c5cc(OC)ccc5c4CCN3CC2C[C@H](OC(=O)c2cc(OC)c(OC)c(OC)c2)C1OC (some centres undefined) was read as EPAC1 ag val 100µM* and EPAC2 ant val -21%.
Screening COCC(C)NCc1cc2ccc(OC)cc2nc1N1CCN(c2ccc(F)cc2)CC1 (centres undefined) returned EPAC1 ag val 10% and EPAC2 ant val -13%.
Screening COC(=O)C1=C(C)NC(C)=C(C(=O)OCC(C)=O)C1c1ccccc1[N+](=O)[O-] (centres undefined) returned EPAC1 ag val 9% and EPAC2 ant val -8%.
Screening N#CCCn1c(=O)cnc2cnc(OCc3ccccc3)nc21 returned EPAC1 ag val 11% and EPAC2 ant val -25%.
COc1ccccc1-c1oc2ccccc2c(=O)c1OC was read as EPAC1 ag val 5% and EPAC2 ant val inconclusive.
`O=c1c(-c2ccccc2)nc2cnc(Nc3ccccc3)nc2n1Cc1cccs1` gave EPAC1 ag val 112µM* and EPAC2 ant val 11%.
For CO[C@@H]1[C@H](OC(=O)/C=C/C=C/C=C/C=C/C(=O)O)CC[C@]2(CO2)[C@H]1[C@@]1(C)O[C@@H]1CC=C(C)C the results were EPAC1 ag val -25% and EPAC2 ant val -4%.
For O=c1cnc2cnc(Oc3ccccc3)nc2n1Cc1cccs1 the results were EPAC1 ag val 10% and EPAC2 ant val 13µM*.
For Cc1nc2ccccc2nc1CN1CCOc2ccc(C(C)(O)COc3ccccc3)cc2C1 (centres undefined) the results were EPAC1 ag val 22% and EPAC2 ant val -26%.
For O=C1C=CC(=C(c2ccc(O)cc2)c2ccc(O)cc2)C=C1 the results were EPAC1 ag val 100µM* and EPAC2 ant val inconclusive.
`O=C1CC(c2ccc(O)cc2)Oc2ccccc21` (centres undefined) gave EPAC1 ag val -12% and EPAC2 ant val inconclusive.
O=c1c(-c2cccs2)nc2cnc(N3CCOCC3)nc2n1CCc1ccccc1 was read as EPAC1 ag val 100µM* and EPAC2 ant val 7%.
Screening CCCCCCCN(c1ccccc1)C1C[C@H]2CCCC(=O)N3CC[C@@H](C1)[C@@H]23 (some centres undefined) returned EPAC1 ag val -21% and EPAC2 ant val inconclusive.
`C[C@]12CCC(=O)C=C1[C@@H]1C[C@@H]1[C@H]1[C@@H]3[C@@H]4C[C@@H]4[C@@]4(CCC(=O)O4)[C@@]3(C)CC[C@@H]12` gave EPAC1 ag val 13% and EPAC2 ant val -14%.
Screening CO[C@H]1[C@H](NC(=O)c2ccsc2)c2ccccc2C12CCN(Cc1cc(Cl)ccc1O)CC2 returned EPAC1 ag val 7% and EPAC2 ant val -2%.
For COc1cc(-c2coc3cc(O[C@H]4OC(CO)C(O)C(O)C4O)c(OC)c(O)c3c2=O)cc(O)c1OC (some centres undefined) the results were EPAC1 ag val 20% and EPAC2 ant val -7%.
Screening O=C1c2ccccc2C(=O)c2c(O)ccc(O)c21 returned EPAC1 ag val -23% and EPAC2 ant val 57%.
`Cc1cc(CC(C)CC(C)(C)C)n(O)c(=O)c1` (centres undefined) (tested in a mixture with another compound) gave EPAC1 ag val -66% and EPAC2 ant val inconclusive.
Cc1cccc(CNc2nc(-c3ccc4c(c3)OCO4)nc3ccccc23)c1 was read as EPAC1 ag val 112µM* and EPAC2 ant val inconclusive.
Screening OCCN(CCO)c1ccc(/C=C/c2ccnc3ccccc23)cc1 returned EPAC1 ag val 27% and EPAC2 ant val -22%.
Screening COc1ccccc1N1CCN(c2nc(CNC(=O)C3CC34CCCC4)nc3ccccc23)CC1 (centres undefined) returned EPAC1 ag val 14% and EPAC2 ant val inconclusive.
`CO/N=C(\C(=O)N[C@@H]1C(=O)N2C(C(=O)O)=C(CSC(=O)c3ccco3)CS[C@H]12)c1csc(N)n1` gave EPAC1 ag val -8% and EPAC2 ant val 3%.
For COc1ccccc1CNc1ccnc(-c2cccc(C#N)c2)n1 the results were EPAC1 ag val 5% and EPAC2 ant val inconclusive.
For CCCCC/C=C\C/C=C\C/C=C\C/C=C\CCCCCC(=O)O the results were EPAC1 ag val -14% and EPAC2 ant val -28%[11.4 µM].
COc1ncc2nc(-c3ccccc3)c(=O)n(Cc3cccs3)c2n1 was read as EPAC1 ag val 112µM* and EPAC2 ant val inconclusive.
Fc1ccc(/C=C/c2ccc3ccccc3n2)cc1 was read as EPAC1 ag val 14% and EPAC2 ant val -19%.
Screening CCOC(=O)C1=C(C)NC(C)=C(C(=O)OC)C1c1cccc([N+](=O)[O-])c1 (centres undefined) returned EPAC1 ag val 0% and EPAC2 ant val 7.9µM*!.
`COc1ccc(S[C@@H](CCN2CC[C@H](C)CCC2=O)c2ccccc2)cc1` gave EPAC1 ag val -31% and EPAC2 ant val inconclusive.
For CCNc1ncc2nc(-c3cccs3)c(=O)n(C[C@H]3CCCO3)c2n1 the results were EPAC1 ag val -11% and EPAC2 ant val 3%.
`CN(C)c1ncc2ncc(=O)n(Cc3cccs3)c2n1` gave EPAC1 ag val -6% and EPAC2 ant val 45µM*.
Screening CCCCCCOc1ccccc1C(N)=O returned EPAC1 ag val -10% and EPAC2 ant val inconclusive.
For CO[C@H]1C[C@H](O[C@H]2[C@H](C)O[C@@H](O[C@@H]3/C(C)=C/C[C@@H]4C[C@@H](C[C@]5(C=C[C@H](C)[C@@H](C6CCCCC6)O5)O4)OC(=O)[C@@H]4C=C(C)[C@@H](O)[C@H]5OC/C(=C\C=C\[C@@H]3C)[C@]54O)C[C@@H]2OC)O[C@@H](C)[C@@H]1O the results were EPAC1 ag val -10% and EPAC2 ant val -24%.
`C1=Cc2ccccc2/C1=C\c1ccc2c(c1)OCO2` gave EPAC1 ag val 100µM* and EPAC2 ant val inconclusive.
Screening COCCOC(=O)C1=C(C)NC(C)=C(C(=O)OC(C)C)C1c1cccc([N+](=O)[O-])c1 (centres undefined) returned EPAC1 ag val 4% and EPAC2 ant val inconclusive.
For Cc1cc2nc3c(=O)[nH]c(=O)nc-3n(CC(O)C(O)C(O)CO)c2cc1C (centres undefined) the results were EPAC1 ag val 35µM* and EPAC2 ant val inactive.
